Results reported in PubChem BioAssay AID777 (Sanford-Burnham Center for Chemical Genomics, 2007).
The whole screen tested about 96,000 compounds, of which about 19,000 (20%) were called active. Only a sample is shown. Values without a mark were called inactive.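 Rule for the calls: active = blocking of liver enzyme CYP2C9 beyond about 50% at 5 µM (limit read from the data); inactive = the rest.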

These compounds were tested against Cytochrome P450 2C9 (Homo sapiens) (UniProt P11712) (assay: blockers of cytochrome P450 2C9 activity – biochemical, luminescence, ADME assay, primary screen (AID 777)). Conditions: CYP2C9 Supersomes, luciferin-H conversion, at 5 µM, active compounds read high.
Chain of Cytochrome P450 2C9 (Homo sapiens) (P11712 whole entry, looked up): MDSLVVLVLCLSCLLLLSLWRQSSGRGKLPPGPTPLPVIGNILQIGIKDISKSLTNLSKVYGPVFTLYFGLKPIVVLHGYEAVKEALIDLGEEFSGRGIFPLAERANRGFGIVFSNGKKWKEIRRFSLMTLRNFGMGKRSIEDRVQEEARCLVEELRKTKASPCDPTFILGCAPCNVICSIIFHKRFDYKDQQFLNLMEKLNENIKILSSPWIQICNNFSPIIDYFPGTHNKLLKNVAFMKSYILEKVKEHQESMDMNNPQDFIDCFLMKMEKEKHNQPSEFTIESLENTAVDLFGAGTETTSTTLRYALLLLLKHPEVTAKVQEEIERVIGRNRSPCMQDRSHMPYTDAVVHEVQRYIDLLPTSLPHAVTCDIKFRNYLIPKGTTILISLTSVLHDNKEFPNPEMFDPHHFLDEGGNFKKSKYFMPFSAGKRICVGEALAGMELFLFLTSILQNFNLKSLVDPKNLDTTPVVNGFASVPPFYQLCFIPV

SMILES	inhibition
Cc1cc(Cl)c(S(=O)(=O)NCC2CCCO2)cc1OCC(N)=O (stereo not given)	-10.7%
Cc1ccc(C(C(=O)NC2CCCCC2)N(C(=O)c2csnn2)C2CC2)o1 (stereo not given)	26.6%
COc1ccc(C(c2nnnn2C2CCCCC2)N2CCN(c3ccccc3F)CC2)cc1 (stereo not given)	73.7% (active)
Cc1ccc(C)c(N2CCN(S(=O)(=O)c3ccc4c(c3)oc(=O)n4C)CC2)c1	88.4% (active)
Cc1onc(-c2ccccc2Cl)c1C(=O)NCCn1ccc2ccccc21	54.6% (active)
COC(=O)c1c(C)c(C)nc(N)c1C#N	-10.8%
O=[N+]([O-])c1ccccc1/C=N/n1c(COc2ccccc2)n[nH]c1=S	8.7%
CSc1nc2ccc(S(=O)(=O)N3CCc4ccccc43)cc2s1	15.3%
O=c1c(F)cn(C2CCCO2)c(=O)n1Cc1ccccc1Cl (stereo not given)	15.2%
O=C(Nc1ccccc1N1CCN(C(=O)c2ccccc2)CC1)c1ccc2c(c1)OCO2	83.3% (active)
CSc1nc(C)nc2c1c(=O)n(C)c(=O)n2C	-6.6%
CCOc1cc(C2C(C(=O)OC)=CN(C3CCCC3)C=C2C(=O)OC)cc(Br)c1O	-9.6%
CCCCNCc1ccc(SC)cc1	4.1%
O=S(=O)(NCCOc1cccc2cccnc12)c1ccc(F)cc1	-234%
COc1cccc(C(=O)c2cc3ccc(O)cc3oc2=O)c1	92.8% (active)
CCOC(=O)NNC(=O)c1ccc(Cl)cc1	1.4%
NC(N)=N/N=C/c1ccc(OCc2ccc(Cl)cc2Cl)cc1	-11.8%
CCCC(=O)N1c2ccc(-c3csc(N)n3)cc2CC1C (stereo not given)	34.6%
COC(=O)CNC(=O)c1ccccc1F	-2.7%
CCn1c(=O)cc(O)c2ccccc21	-18.7%
Cc1c(Nc2nc3ccccc3nc2NS(=O)(=O)c2cccs2)c(=O)n(-c2ccccc2)n1C	47.6%
CCC(=O)c1ccc(OCC(O)CN2CC(C)OC(C)C2)cc1 (stereo not given)	18.3%

SMILES	inhibition
COC(=O)[C@H](Cc1ccccc1)NC(=O)Nc1ccc(S(N)(=O)=O)cc1	1.6%
O=c1[nH]c(-c2ccccc2)c(-c2ccccc2)[nH]1	17.9%
O=C(NCc1ccco1)c1nc(-c2ccccc2)n(-c2ccccc2)n1	51.3% (active)
CCC(C)n1[nH]c(=O)cc1N (stereo not given)	-5.6%
CCCNC(=O)C1CC(=O)N(c2ccc(OCC(=O)Nc3cccc(C)c3C)cc2)C1 (stereo not given)	22.1%
COc1ccccc1NS(=O)(=O)N(C)C	-23%
O=C(NC12CC3CC(CC(C3)C1)C2)N1CCCC(CO)C1 (stereo not given)	12.4%
CCc1nnc(NC(=O)CCC(=O)NCc2ccccc2OC)s1	-14.5%
O=C(O)c1ccc(NS(=O)(=O)c2cccc3nsnc23)cc1	-5.5%
COc1cccc(C(CC(=O)NCCN2CCOCC2)NS(=O)(=O)c2ccc(C)cc2)c1OC (stereo not given)	-7.3%
CCCSC1=C(C#N)C(c2ccccc2C)C(C(=O)OC)C(=O)N1 (stereo not given)	33.7%
CCOc1ccccc1C1NC(=O)NC(C)=C1C(=O)OCc1ccco1 (stereo not given)	75.3% (active)
COc1cc2cc(CN(CCN3CCCC3)C(=O)Nc3ccccc3Cl)c(=O)[nH]c2cc1OC	15%
O=C(NC1CCCCC1)c1ccc2c(=O)n(CC3CCCO3)c(=O)[nH]c2c1 (stereo not given)	-2.1%
CC(C)NS(=O)(=O)c1ccc(CCC(=O)N2CCOCC2)cc1	0%
CCCNC(=S)NC1CC2CCCC(C1)N2CC(C)C (stereo not given)	-4.2%
N#Cc1cc([N+](=O)[O-])ccc1Oc1cccc(/C=N/NC(=O)c2ccc(Cl)cc2)c1	59.3% (active)
Cc1ccc(Cn2c(NC(=O)c3ccco3)nc3ccccc32)cc1	-10.6%
CCC(=O)NC(=Nc1nc2ccccc2s1)NC(=O)CC	-88.9%
O=S(=O)(c1ccc(Br)cc1)c1nc(-c2ccccc2)oc1NCc1cccnc1	17.3%
O=C(O)c1ccc(COCC(F)(F)F)cc1	-1.6%
Cc1nc(C)c(C(=O)N(c2ccc(C)c(C)c2)C(C(=O)NCc2ccco2)c2ccccc2)s1 (stereo not given)	46.6%

SMILES	inhibition
Cc1ccc(CNC(=O)CCNC(=O)Cn2ccc3ccccc3c2=O)cc1	-18.8%
CCN=C1SC(CC(=O)Nc2ccc(C)cc2)C(=O)N1CC (stereo not given)	-8.7%
CCC(=O)NC(NCC1CCCO1)C(Cl)(Cl)Cl (stereo not given)	15.6%
COc1ccc(N2CCN(C3CC(=O)N(c4ccc5c(c4)OCCO5)C3=O)CC2)cc1 (stereo not given)	-1%
Cc1ccc(Cc2cnc(N)s2)o1	3%
O=C(Nc1ncccn1)c1cccs1	-3.3%
CSCCC(NC(=O)c1ccco1)C(=O)OCC(=O)Nc1ncc(Cl)c(C)c1Cl (stereo not given)	24.2%
O=C(COC(=O)CCC(=O)c1cccs1)NCc1ccco1	2.9%
Cc1cc(C(=O)OCC(=O)NCc2ccco2)c(C)n1-c1ccccc1	42.1%
COc1ccccc1CNCc1cccs1	18.8%
CSc1nsc(SC)c1NC(=O)OC1CCCCC1	21.9%
Cc1cc(C(=O)OC(C)C(=O)Nc2cccc(S(=O)(=O)N3CCOCC3)c2)c(C)o1 (stereo not given)	97.4% (active)
O=C(c1ccc2c(c1)OCO2)N1CCNc2ccccc2C1	-40.3%
Cc1ccc(C(=O)N/C(=C/C=C/c2ccccc2)C(=O)NCc2ccco2)cc1	36%
CCOc1ccc(CCNC(=O)C(CC)n2nc(C)n3c(cc4sccc43)c2=O)cc1OCC (stereo not given)	51.6% (active)
CCOc1ccc(N(CC(=O)NC2CCCCCC2)S(=O)(=O)c2c(C)[nH]c(=O)[nH]c2=O)cc1	1.3%
COc1ccc(Nc2oc(-c3ccccc3Cl)nc2C#N)cc1	47%
Nc1cc(OC(=O)c2ccccc2Br)nn1S(=O)(=O)c1ccccc1	61.5% (active)
CCOC(=O)C(C)Oc1cccc2c(=O)n(CC(=O)N3CCc4ccccc43)ccc12 (stereo not given)	9%
CCC(=O)Nc1ccc(C(=O)Nc2cccc(OC)c2)cc1	-13.5%
COc1ccc(OCC(=O)OCC(=O)Nc2ccc(S(=O)(=O)N3CCCCC3)cc2)cc1	63.1% (active)
